55 compounds from PubChem BioAssay AID463173 (ICCB-Longwood Screening Facility, Harvard Medical School, 2010) can be followed below.

Structures are written as SMILES. In all, about 52,000 compounds went through this assay and about 1,700 (3.3%) were called active. The list comes from a sample in which actives are over-represented; it also holds similar structures and randomly drawn compounds. A number with no mark means an inactive call. No stated cut-off is given here; in the data, active means survival mostly below about 52% (no sharp cut-off); inactive means mostly above about 56%.

In the assay the test system is Wild type. The assay can be described thus: growth inhibition of S. aureus wild type versus tarO mutant, primary screen, teichoic acid synthesis inhibitors, RN4220, OD600 (AID 463173). The settings on record: S. aureus RN4220 wild type/DeltatarO growth, OD600, 18 h, active compounds read low, screened at 18.75 µg/mL (by protocol).
In the case of `COc1ccc(Cl)cc1NC(=O)Cn1nnc(C(=O)NCc2ccc3c(c2)OCO3)c1N`, the survival is 81%.

Regarding `CCOC(=O)c1c(NC(=O)/C=C/c2ccc(OCC)cc2)sc2c1CCCC2`, the survival is 78%.

On to `COc1ccc(OC)c(S(=O)(=O)NCCc2csc3nc(-c4ccccc4)nn23)c1`, for which the survival was -3% (active).

In the case of `CSc1ncc(C(=O)Nc2ccc(F)cc2F)c(-c2ccccc2)n1`, the survival was 73%.

`Cc1nc(SCC(N)=O)c2c3c(sc2n1)CCCC3`: the survival was 90%.

In the case of `Cc1ccc(CN2C(=O)CN(C3CCCCCC3)C(=O)C2c2ccc(F)cc2)cc1` (stereo not given), the survival is 1% (active).

Consider `Cc1ccc2nc(-c3ccc(F)cc3)c(NC(C)(C)CC(C)(C)C)n2c1`, for which the survival was 14% (active).

`COc1ccc(CCNC(=O)CSc2nc(-c3ccc(F)cc3)cc(C(F)(F)F)n2)cc1OC`: the survival is 97%.

Take `CN(C)c1ccc(C2CC(c3c(O)n(C4CCCCC4)c(=O)[nH]c3=O)=Nc3ccccc3S2)cc1` (stereo not given): the survival is 85%.

As to `Cc1ccnc(NS(=O)(=O)c2cc(-c3cc(C)no3)ccc2C)c1`, the survival was 78%.

Consider `CC1CCN(C(=O)Cn2c(SCC(=O)Nc3ccc(F)cc3)nc3ccccc32)CC1`, for which the survival was 70%.

Consider `O=C(CN1CCCN(Cc2ccccc2Cl)S1(=O)=O)NCc1ccccc1`, for which the survival is 78%.

Turning to `Oc1c(C(c2ccccc2)N2CCOCC2)sc2nc(-c3ccco3)nn12` (stereo not given), the survival is 88%.

As for `CC(=O)N1N=C(c2ccccc2)CC1c1ccccc1` (stereo not given), the survival is 104%.

In the case of `O=C(CCS(=O)(=O)c1cc2c(cc1Cl)NC(=O)CO2)NCCc1ccc(Cl)cc1`, the survival was 116%.

`CCn1ccc2c(OCC(=O)NCc3ccccc3)cccc2c1=O`: the survival is 66%.

Regarding `COc1ccc(-c2cc(C(F)(F)F)nc(NCc3ccccc3)n2)cc1`, the survival was -5% (active).

As for `CCOC(=O)c1c(C)n(-c2ccccc2)c2ccc(OC(=O)c3ccccc3)cc12`, the survival is 0% (active).

For `c1ccc(C(c2ccccc2)N2CCN(Cc3nnnn3Cc3ccc4c(c3)OCO4)CC2)cc1`, the survival is 105%.

Consider `Cc1ccccc1NC(=O)C(Cc1ccccc1)N1Cc2ccccc2C1=O` (stereo not given), for which the survival was 76%.

With `CCN(CC)CCNC(=O)c1ccc2c(c1)NC(=O)C(CS(=O)(=O)Cc1cccc(Br)c1)N2` (stereo not given), the survival is 134%.

For the compound `COc1nnc(-c2ccc(N3CCCCC3)c(NC(=O)c3ccccc3)c2)c2ccccc12`, the survival is -6% (active).

As to `CCCn1c(N2CCN(Cc3ccc(Cl)cc3)CC2)nc2ccccc21`, the survival is 123%.

`CCOC(=O)c1ccc(NC(=O)CSc2cn(CC(=O)N3CCCC3)c3ccccc23)cc1`: the survival was 89%.

`CC(C)(C)OC(=O)N1CCC(c2nnc(SCc3ccccc3Cl)o2)CC1`: the survival was -2% (active).

On to `Cc1ccc(NC(=O)C(Cc2ccccc2)n2cccc2)c(C)c1` (stereo not given), for which the survival is 81%.

Take `Cc1ccc(-c2nnn3c2nc(N2CCC(C)CC2)c2ccccc23)cc1`: the survival was -2% (active).

For the compound `COc1ccc(C2C=C(c3ccccc3)Nc3nc(NS(=O)(=O)c4ccc(C)cc4)nn32)cc1` (stereo not given), the survival was 66%.

In the case of `Cc1ccc(CN2CCCN(CC(=O)Nc3ccc(C)cc3C)S2(=O)=O)cc1`, the survival was 85%.

For `Cc1ccc(Nc2nc3ccccc3nc2-n2nc(C)cc2C)c(Cl)c1`, the survival is 88%.

Consider `Cc1ccc(C)c(Cn2c3ccccc3c3cnn(CC(=O)NCCC4=CCCCC4)c(=O)c32)c1`, for which the survival was 82%.

On to `COc1ccc2c(c1)Cc1sc(NC(=O)c3cccc(F)c3)nc1-2`, for which the survival is 69%.

Regarding `COc1cccc(N2CC(NC(=O)CCCc3ccccc3)CC2=O)c1` (stereo not given), the survival is 88%.

As to `CCCN1CCN(c2nnc(-n3cccc3C(=O)Nc3cc(Cl)ccc3C)s2)CC1`, the survival is 82%.

On to `CSc1ccccc1NC(=O)C1=CC(c2ccc3c(c2)OCO3)=NS(=O)(=O)N1C`, for which the survival is 87%.

For the compound `Cc1ccc(NC(=O)Cn2c(=O)n(-c3ccccc3)c(=O)c3ccc(C(=O)NCc4ccc5c(c4)OCO5)cc32)c(C)c1`, the survival was 138%.

Take `Cc1ccc2nc(N(CCCN(C)C)C(=O)c3ccc(Br)s3)sc2c1`: the survival is 90%.

With `CC(=O)c1cc2c(cc1N/C(=N/S(=O)(=O)c1ccc(C)cc1)c1ccc(F)cc1)OCO2`, the survival is 82%.

For `O=C(NC1CC(=O)N(c2ccccc2)C1)c1ccc(S(=O)(=O)N2CCCCC2)cc1` (stereo not given), the survival was -1% (active).

Consider `Cc1cccc(OCC(=O)N2CCC(c3nc4ccccc4o3)CC2)c1C`, for which the survival is 72%.

For the compound `O=c1n(Cc2ccc(F)cc2)nc2n1-c1cc(Cl)ccc1OC2`, the survival was 76%.

`CCOc1ccc(NC(=O)CC2Nc3cccc4cccc(c34)NC2=O)cc1` (stereo not given): the survival is 63%.

As to `O=C(NCCc1ccc(Cl)cc1)c1cc2c(s1)-c1ccccc1OC2`, the survival is 105%.

Consider `COC(=O)c1ccc(C2c3c(-c4ccc(Br)cc4)n[nH]c3C(=O)N2c2ccc(Cl)cc2)cc1` (stereo not given), for which the survival is 75%.

Regarding `Cc1cc(C)c(Cn2c3ccccc3c3cnn(CC(=O)NC4CCCCCC4)c(=O)c32)c(C)c1`, the survival was 127%.

In the case of `Cc1ccc(C)c(N2CCN(C(=O)c3cc(S(=O)(=O)N4CCCCCC4)cn3C)CC2)c1`, the survival was 77%.

`CCOc1ccccc1NC(=O)N1CCc2c(sc3c2CCCC3)C1c1ccccc1` (stereo not given): the survival was 75%.

In the case of `COc1ccc(C2CC(=O)N(Cc3ccc(F)cc3)c3ccccc3S2)cc1` (stereo not given), the survival was 30%.

As to `COc1ccc(OC)c(S(=O)(=O)N2CC=C(c3c(C)n(CC(=O)N4CCCC4)c4ccccc34)CC2)c1`, the survival is 83%.

Consider `Cc1nc2c(-c3ccc(F)cc3)c(C)nn2c(C)c1CCC(=O)N1CCN(c2ccccc2)CC1`, for which the survival is 75%.

As to `CCn1ccc2c(OCC(=O)Nc3ccccc3C)cccc2c1=O`, the survival was 0% (active).

`CCOc1ccc(NC(=O)CSc2nc(-c3cccc(Cl)c3)nc3c2Cc2c(CO)cnc(C)c2O3)cc1`: the survival is 84%.

For the compound `CCN(C(=O)CSc1nc2ccccc2n1CC(=O)Nc1cccc(C#N)c1)c1ccccc1`, the survival is 124%.

For `CCOc1ccc(-c2cnc(NCc3ccc(C(F)(F)F)cc3)n2C)cc1`, the survival is -12% (active).

Take `Cn1c(=O)n(-c2ccc(F)c(Cl)c2)c(=O)c2sc3ccccc3c21`: the survival is 96%.
